Assay results published in PubChem BioAssay (NCATS).
Records with an inconclusive call do not appear. Activity calls are given as the source filed them. Unless noted, calls come from the whole dose curve; as a rule, active = well fitted curve in either direction with a large enough effect (not every such curve was filed as active); inconclusive = small, poorly fitted or top-dose-only effect, or another doubt; inactive = flat fitted curve, though single readings scatter.

What was measured:
[1] = target: Lysosomal acid glucosylceramidase (Homo sapiens) (UniProt P04062); assay: Glucocerebrosidase-p2 (AID 348; in the data active = potency below about 10 µM; note: potency is the fitted concentration of half-maximal effect); details: purified GBA, blue fluorogenic substrate, 40 min
How it was run: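 Compounds titrated from 0.6 nM upwards against 0.2 nM enzyme in pH 5.9 citric acid/KH2PO4, taurocholate, tween-20; blue fluorogenic substrate 80 uM, 40 min room temperature, stopped and read Ex 365/Em 440 for AC50.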

[2] = AP1 Signaling Pathway (AID 357); details: ME-180 AP-1-bla reporter, EGF-induced, beta-lactamase ratio, 5 h; at 7.69 µM (top of the series) unless noted;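 note: ME-180 reporter cells stimulated with EGF at its EC50 level; % is set by controls: 0 for no effect and ±100 for the full control effect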
How it was run: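 Cells are seeded overnight, exposed to compound titrations and an EC50 level of EGF for 5 hours at 37 °C, then loaded with CCF4 dye for 2.5 hours. Beta-lactamase activity under the AP-1 element is read as a blue/green ratio.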

[3] = target: Cytochrome P450 1A2 (Homo sapiens) (UniProt P05177); assay: p450-cyp1a2 (AID 410; calls by dose curve; note: potency is the fitted concentration of half-maximal effect;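 for activity change, negative = inhibition: -100% = full effect of reference inhibitor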); details: recombinant CYP1A2, luciferin-ME demethylation, luminescence; series mostly up to 57 µM
How it was run: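 Inhibition was calculated relative to 57 uM furafylline (full inhibition). The reaction used human CYP1A2 at 20nM with Luciferin-ME at its Km, 100uM, driven by an NADPH-regenerating system for 60 min at room temperature.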

[4] = NFAT Signaling Pathway (AID 444); details: Jurkat NFAT-bla M1, carbachol, beta-lactamase ratio, 5 h; at 7.69 µM (top of the series) unless noted;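 note: carbachol stimulus at about its EC50 of 1 µM final; % is set by controls: 0 for no effect and ±100 for the full control effect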
How it was run: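 Jurkat cells with NFAT-driven β-lactamase reporter and co-expressed M1 receptor, stimulated with carbachol (final 1 uM, ~EC50), compound titration, 5 h at 37 °C. CCF4 loaded 1 h at RT; 460/530 nm ratio gave %activity and AC50.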

[5] = target: Glucocorticoid receptor (Homo sapiens) (UniProt P04150); assay: GR-EFC Redistribution (AID 451; calls by dose curve; note: potency is the fitted concentration of half-maximal effect); details: CHO-K1 GR-EFC translocation, beta-gal luminescence, 2 h
How it was run: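 CHO-K1 cells expressing nuclear EA and GR-ED fragments of b-gal; compounds titrated up to 46 uM final, 2 h at 37 C. GR nuclear translocation read as complemented b-gal luminescence after 1 h RT detection.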

[6] = target: Mitogen-activated protein kinase 10 (Mus musculus) (UniProt Q61831); assay: JNK3 AlphaScreen Assay (AID 530); details: JNK3 lysate, c-Jun phosphorylation; series mostly up to 57.1 µM;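 note: kinase came from lysate of stimulated human HepG2 cells; signal reports phosphorylation of biotinylated GST-cJun 1-79 at Ser73 with 10 µM ATP; % is set by controls: 0 for no effect and ±100 for the full control effect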
How it was run: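 qHTS format: compounds tested as titrations against IL-1beta/TNF-alpha-activated HepG2 lysate JNK3 with biotin-GST-cJun substrate and 10 uM ATP at room temperature. Loss of anti-phospho-cJun AlphaScreen signal indicates inhibition.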

[7] = target: 3',5'-cyclic-AMP phosphodiesterase 4B (Homo sapiens) (UniProt Q07343); assay: qHTS Assay for Inhibitors of PDE-IV (AID 607; active = well fitted activation curve with a large enough effect in the main read-out, with a control signal flat, not every such curve was filed as active; note: % of control where 0% means no effect); details: HEK293 ACTOne CNG channel cells, membrane potential fluorescence; series mostly up to 22.9 µM
How it was run: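 ACTOne HEK293 cells carry a modified cAMP-gated CNG channel and express endogenous PDE4; plated 1000 cells/well, compounds up to 22.9 uM final. Membrane-potential dye fluorescence (ex 535/em 590) was read; parental cells received 10 uM forskolin + 100 uM RO 20-1724.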

[8] = target: Cytochrome P450 2C9 (Homo sapiens) (UniProt P11712); assay: qHTS Assay for Inhibitors and Substrates of Cytochrome P450 2C9 (AID 883; active = well fitted curve in the direction sought with a large enough effect; an effect the other way counts as inactive or inconclusive; note: % is set by controls: 0 for no effect and ±100 for the full control effect; nearly all actives have a fitted effect of over 60% in size); details: recombinant CYP2C9, luciferin-H luminescence, 60 min; series mostly up to 57.1 µM
How it was run: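 Human CYP2C9 (10nM) with Luciferin-H at 100uM (its KM) in 25mM KPO4; compound preincubated 10 min at 37C, then NADPH regeneration for 60 min at 37C. Luciferin read by luminescence after detection reagent; normalized to 57uM sulphaphenazole as full inhibition.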

[9] = target: Cytochrome P450 3A4 (Homo sapiens) (UniProt P08684); assay: qHTS Assay for Inhibitors and Substrates of Cytochrome P450 3A4 (AID 884; active = well fitted curve in the direction sought with a large enough effect; an effect the other way counts as inactive or inconclusive; note: % is set by controls: 0 for no effect and ±100 for the full control effect; nearly all actives have a fitted effect of over 50% in size); details: recombinant CYP3A4, Luciferin-PPXE luminescence; series mostly up to 57.1 µM
How it was run: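 20 nM human CYP3A4 with 25 uM Luciferin-PPXE (at KM) in 200 mM KPO4, preincubated 10 min with compound; NADPH regeneration started a 60 min RT reaction. Luciferin detected by luminescence, normalized to 57 uM ketoconazole as full inhibition.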

[10] = target: Cytochrome P450 2D6 (Homo sapiens) (UniProt P10635); assay: qHTS Assay for Inhibitors and Substrates of Cytochrome P450 2D6 (AID 891; active = well fitted curve in the direction sought with a large enough effect; an effect the other way counts as inactive or inconclusive;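 note: luciferin methyl ether substrate demethylated by CYP2D6 with NADPH regeneration; % is set by controls: 0 for no effect and ±100 for the full control effect; nearly all actives have a fitted effect of over 60% in size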); details: recombinant CYP2D6, luciferin-ME EGE luminescence; series mostly up to 57.1 µM
How it was run: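 Human CYP2D6 (5 nM) with 30 uM Luciferin-ME EGE (at Km) in 100 mM KPO4, compound preincubated 10 min, then NADPH regeneration system for 60 min at room temperature. Luciferin read by luminescence; normalized to 1.43 uM quinidine.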

[11] = target: Cytochrome P450 2C19 (Homo sapiens) (UniProt P33261); assay: qHTS Assay for Inhibitors and Substrates of Cytochrome P450 2C19 (AID 899; active = well fitted curve in the direction sought with a large enough effect; an effect the other way counts as inactive or inconclusive; note: % is set by controls: 0 for no effect and ±100 for the full control effect; nearly all actives have a fitted effect of over 60% in size); details: recombinant CYP2C19, luciferin-H EGE luminescence; series mostly up to 57.1 µM
How it was run: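 5 nM human CYP2C19 with 10uM Luciferin-H EGE (at KM) in 50mM KPO4, compound preincubated 10 min at 37C, then NADPH regeneration for 60 min at 37C. Luciferin read by luminescence after detection reagent; normalized to 57uM ketoconazole as full inhibition.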

[12] = qHTS Assay for Lipid Storage Modulators (AID 1519; calls by dose curve); details: Drosophila S3 cells, BODIPY lipid droplet/cell ratio, laser cytometry, cells loaded with oleic acid; for activity change, negative = inhibition: at 57.5 µM (top of the series)
How it was run: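 Cells seeded at 5,000 per well were treated with compounds over a concentration series and loaded with oleic acid (400 uM, as added). Lipid droplet fluorescence (488 nm excitation, 500-530 nm channel) was read by laser-scanning cytometry and normalized to 20 uM Triacsin C.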

[13] = Primary qHTS for small molecule stabilizers of the endoplasmic reticulum resident proteome: Secreted ER Calcium Modulated Protein (SERCaMP) assay (AID 1508630; active = well fitted curve in the direction sought with a large enough effect; an effect the other way counts as inactive or inconclusive; note: % is set by controls: 0 for no effect and ±100 for the full control effect); details: SH-SY5Y GLuc-SERCaMP (Gaussia luciferase released on ER calcium loss) secretion, thapsigargin, luminescence; series mostly up to 38.4 µM
How it was run: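 GLuc-SERCaMP-expressing SH-SY5Y cells, pretreated 16 h with compound, are challenged with thapsigargin to empty ER calcium stores; after 4 h, coelenterazine is added directly to the medium and luminescence is imaged.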

[14] = target: Cytochrome P450 3A4 (Homo sapiens) (UniProt P08684); assay: qHTS Assay for Activators of Cytochrome P450 3A4 (AID 885; active = well fitted curve in the direction sought with a large enough effect; an effect the other way counts as inactive or inconclusive; note: nearly all actives have a fitted effect of over 65% in size); details: recombinant CYP3A4, Luciferin-PPXE luminescence, 60 min; series mostly up to 57.1 µM
How it was run: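 20nM CYP3A4 + 25uM Luciferin-PPXE (=KM), 200mM KPO4; cpd 10 min RT; NADPH regen, 60 min RT; stop w/ detection buffer, 20 min; luminescence. Normalized to 57 uM ketoconazole.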

[15] = target: Glucocorticoid receptor (Homo sapiens) (UniProt P04150); assay: GR-GFP Redistribution (AID 450;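 active = compounds whose dose series gives a full or clear partial fitted curve of increased nuclear translocation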; note: potency is the fitted concentration of half-maximal effect); details: U2OS GR-GFP nuclear translocation, laser cytometry, 2 h
[16] = Confirmation and Secondary Assay for Modulators of Hemoglobin Beta Chain Splicing at IVS2 654 locus (AID 910; active = well fitted curve in the direction sought with a large enough effect; an effect the other way counts as inactive or inconclusive;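 note: HeLa cells stably carrying EGFP split by mutant beta-globin IVS2-654 intron; % of control where 0% means no effect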); details: HeLa EGFP-654 splicing reporter, GFP fluorescence, 48 h; series mostly up to 38.3 µM
How it was run: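 HeLa cells stably expressing EGFP interrupted by β-globin IVS2-654 intron, seeded overnight in Opti-MEM/2% FCS, then treated 2 days at 37 °C. Restored splicing read as total peak GFP intensity per well by laser scanning cytometry (488 nm excitation, 500–520 nm emission); 500 nM antisense PNA as control.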

[17] = target: Ubiquitin carboxyl-terminal hydrolase 1 (Homo sapiens) (UniProt O94782); assay: Inhibitors of USP1/UAF1: Pilot qHTS (AID 504865; active = well fitted curve in the direction sought with a large enough effect; an effect the other way counts as inactive or inconclusive;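 note: rhodamine fluorescence freed from ubiquitin-rhodamine substrate followed over time; top concentration of the series differs between compounds; % is set by controls: 0 for no effect and ±100 for the full control effect; nearly all actives have a fitted effect of over 35% in size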); details: purified USP1/UAF1, Ub-rhodamine cleavage fluorescence; series mostly up to 54.9 µM
How it was run: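 In 50mM HEPES pH 7.8 containing 0.5mM EDTA, 1mM TCEP, 0.1 mg/ml BSA and 0.01% Tween-20, 1nM USP1/UAF1 is exposed to compound for 15 min, then Ub-Rho (150nM final) is added and fluorescence is read over time.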

[18] = qHTS Assay for Identification of Small Molecule Agonists for Hypoxia Response Element Signaling Pathway (AID 914; active = well fitted activation curve with a large enough effect in the signal ratio, with a control signal flat, not every such curve was filed as active; the % refers to the signal ratio; note: potency is the fitted concentration of half-maximal effect); details: ME-180 HRE-bla reporter, beta-lactamase ratio, CoCl2, 17 h; activation: stronger effect = higher value
How it was run: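 Read-out: CCF4 FRET ratio of 460nm to 530nm emission (excitation 405nm) after 2.5 hours at room temperature, taken from HRE-bla ME-180 cells that had been exposed to compound and EC50 CoCl2 for 17 hours.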

[19] = Stat Signaling Pathway (AID 446); details: ME-180 SIE beta-lactamase reporter, IL-6 stimulated, 5 h; at 7.69 µM (top of the series) unless noted
How it was run: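 ME-180 SIE-bla cells; overnight plating; cpd + IL-6 40 pM, 5 h, 37 C; LiveBLAzer 2.5 h RT; 460/530 nm emission ratio. Normalized to 300 pM IL-6 and 125 nM JAK inhibitor controls.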

[20] = measured here: cell count channel max response
[21] = measured here: lipid channel max response

Cytochrome P450 1A2 (Homo sapiens), sequence (P05177 whole entry, looked up): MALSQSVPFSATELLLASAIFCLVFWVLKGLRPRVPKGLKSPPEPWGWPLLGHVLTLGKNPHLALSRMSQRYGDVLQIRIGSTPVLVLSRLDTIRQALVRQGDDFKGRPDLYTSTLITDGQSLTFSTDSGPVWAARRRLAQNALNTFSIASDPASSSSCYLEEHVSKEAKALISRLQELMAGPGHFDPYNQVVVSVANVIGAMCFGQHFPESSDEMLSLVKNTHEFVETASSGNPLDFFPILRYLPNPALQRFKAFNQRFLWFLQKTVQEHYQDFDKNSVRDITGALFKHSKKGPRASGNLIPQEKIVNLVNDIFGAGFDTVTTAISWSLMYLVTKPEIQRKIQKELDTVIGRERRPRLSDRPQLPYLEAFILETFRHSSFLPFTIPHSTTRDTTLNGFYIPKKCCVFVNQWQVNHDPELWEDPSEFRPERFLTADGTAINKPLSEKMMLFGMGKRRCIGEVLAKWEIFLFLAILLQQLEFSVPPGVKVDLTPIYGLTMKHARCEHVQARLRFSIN
Cytochrome P450 3A4 (Homo sapiens), sequence (P08684 whole entry, looked up): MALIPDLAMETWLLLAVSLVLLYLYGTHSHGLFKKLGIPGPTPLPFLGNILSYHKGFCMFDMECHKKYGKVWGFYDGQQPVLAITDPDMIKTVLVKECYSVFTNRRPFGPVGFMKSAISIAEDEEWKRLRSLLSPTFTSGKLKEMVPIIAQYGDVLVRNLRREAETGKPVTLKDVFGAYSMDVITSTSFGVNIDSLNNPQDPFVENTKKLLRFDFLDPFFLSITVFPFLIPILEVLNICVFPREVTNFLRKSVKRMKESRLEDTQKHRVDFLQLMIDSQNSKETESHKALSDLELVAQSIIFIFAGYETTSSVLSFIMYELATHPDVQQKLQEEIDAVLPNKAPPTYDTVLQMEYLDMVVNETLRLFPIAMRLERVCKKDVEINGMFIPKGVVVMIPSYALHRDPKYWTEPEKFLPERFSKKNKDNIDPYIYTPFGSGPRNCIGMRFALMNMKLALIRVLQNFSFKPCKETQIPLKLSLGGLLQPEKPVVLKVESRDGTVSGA
Lysosomal acid glucosylceramidase (Homo sapiens), sequence (P04062 whole entry, looked up): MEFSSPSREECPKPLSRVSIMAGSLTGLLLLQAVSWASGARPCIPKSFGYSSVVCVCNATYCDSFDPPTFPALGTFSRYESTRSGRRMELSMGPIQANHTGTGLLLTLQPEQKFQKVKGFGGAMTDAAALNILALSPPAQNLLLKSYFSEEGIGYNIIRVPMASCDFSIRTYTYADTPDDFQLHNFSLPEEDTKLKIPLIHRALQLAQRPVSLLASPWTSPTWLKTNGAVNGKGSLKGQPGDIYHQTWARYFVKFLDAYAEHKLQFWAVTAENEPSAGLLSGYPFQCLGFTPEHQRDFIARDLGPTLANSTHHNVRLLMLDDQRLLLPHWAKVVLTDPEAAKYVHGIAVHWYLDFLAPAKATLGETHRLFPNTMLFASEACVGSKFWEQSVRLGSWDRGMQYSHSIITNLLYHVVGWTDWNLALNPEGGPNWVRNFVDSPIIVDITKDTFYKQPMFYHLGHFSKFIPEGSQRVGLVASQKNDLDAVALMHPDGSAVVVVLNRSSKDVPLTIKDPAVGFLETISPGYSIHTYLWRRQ
3',5'-cyclic-AMP phosphodiesterase 4B (Homo sapiens), sequence (Q07343 whole entry, looked up): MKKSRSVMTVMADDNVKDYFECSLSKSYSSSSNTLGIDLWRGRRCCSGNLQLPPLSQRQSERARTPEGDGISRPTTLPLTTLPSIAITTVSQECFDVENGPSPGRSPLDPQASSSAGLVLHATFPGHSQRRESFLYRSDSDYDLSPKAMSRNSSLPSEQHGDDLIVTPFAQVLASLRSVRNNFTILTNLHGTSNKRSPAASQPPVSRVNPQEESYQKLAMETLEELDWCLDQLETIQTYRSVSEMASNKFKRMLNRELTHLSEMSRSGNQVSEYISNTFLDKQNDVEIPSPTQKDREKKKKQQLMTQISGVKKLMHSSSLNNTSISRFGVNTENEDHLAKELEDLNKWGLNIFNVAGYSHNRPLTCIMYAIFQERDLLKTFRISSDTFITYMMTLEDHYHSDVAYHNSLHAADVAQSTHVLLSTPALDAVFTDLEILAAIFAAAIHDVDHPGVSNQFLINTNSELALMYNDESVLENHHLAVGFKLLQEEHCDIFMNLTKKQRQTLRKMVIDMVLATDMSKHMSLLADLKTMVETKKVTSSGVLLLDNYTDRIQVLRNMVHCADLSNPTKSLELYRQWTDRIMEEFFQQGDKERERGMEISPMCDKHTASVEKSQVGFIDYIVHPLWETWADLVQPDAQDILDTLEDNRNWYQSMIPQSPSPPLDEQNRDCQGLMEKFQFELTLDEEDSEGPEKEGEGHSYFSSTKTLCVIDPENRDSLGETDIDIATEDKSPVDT
Glucocorticoid receptor (Homo sapiens), sequence (P04150 whole entry, looked up, the tested form may be a part): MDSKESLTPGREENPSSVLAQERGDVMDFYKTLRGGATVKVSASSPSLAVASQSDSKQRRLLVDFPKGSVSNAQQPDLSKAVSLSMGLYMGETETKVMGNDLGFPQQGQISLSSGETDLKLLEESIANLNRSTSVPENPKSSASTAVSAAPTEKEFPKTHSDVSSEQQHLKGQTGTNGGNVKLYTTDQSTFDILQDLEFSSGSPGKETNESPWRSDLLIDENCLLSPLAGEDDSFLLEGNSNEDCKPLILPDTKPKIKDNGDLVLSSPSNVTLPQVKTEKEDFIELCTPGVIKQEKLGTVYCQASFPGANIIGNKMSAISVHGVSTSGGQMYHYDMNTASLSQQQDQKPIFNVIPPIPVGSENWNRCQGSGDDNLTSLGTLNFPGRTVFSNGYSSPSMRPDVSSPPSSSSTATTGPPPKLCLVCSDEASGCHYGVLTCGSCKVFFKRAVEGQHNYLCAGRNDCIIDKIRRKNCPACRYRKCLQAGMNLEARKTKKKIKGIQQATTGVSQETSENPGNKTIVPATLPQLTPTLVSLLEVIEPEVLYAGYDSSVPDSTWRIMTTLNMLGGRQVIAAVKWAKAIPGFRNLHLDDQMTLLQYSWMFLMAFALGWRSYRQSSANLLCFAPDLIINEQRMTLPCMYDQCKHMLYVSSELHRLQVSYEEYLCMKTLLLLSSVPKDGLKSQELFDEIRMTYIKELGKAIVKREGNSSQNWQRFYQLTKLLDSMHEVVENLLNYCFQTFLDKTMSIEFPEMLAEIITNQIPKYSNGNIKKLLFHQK
Cytochrome P450 2C9 (Homo sapiens), sequence (P11712 whole entry, looked up): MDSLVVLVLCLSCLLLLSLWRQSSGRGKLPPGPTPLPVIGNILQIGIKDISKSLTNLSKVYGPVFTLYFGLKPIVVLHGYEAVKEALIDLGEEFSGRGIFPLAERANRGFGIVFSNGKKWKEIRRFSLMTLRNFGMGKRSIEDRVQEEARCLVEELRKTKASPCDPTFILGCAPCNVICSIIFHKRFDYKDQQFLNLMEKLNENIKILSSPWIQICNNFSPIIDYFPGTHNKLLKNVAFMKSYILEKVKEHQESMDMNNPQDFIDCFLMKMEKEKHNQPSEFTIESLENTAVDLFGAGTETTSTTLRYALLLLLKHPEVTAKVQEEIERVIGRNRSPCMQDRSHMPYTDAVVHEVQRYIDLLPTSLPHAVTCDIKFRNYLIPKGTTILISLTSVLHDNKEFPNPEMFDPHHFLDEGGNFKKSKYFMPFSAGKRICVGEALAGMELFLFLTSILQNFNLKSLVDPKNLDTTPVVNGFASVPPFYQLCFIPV
Ubiquitin carboxyl-terminal hydrolase 1 (Homo sapiens), sequence (O94782 whole entry, looked up): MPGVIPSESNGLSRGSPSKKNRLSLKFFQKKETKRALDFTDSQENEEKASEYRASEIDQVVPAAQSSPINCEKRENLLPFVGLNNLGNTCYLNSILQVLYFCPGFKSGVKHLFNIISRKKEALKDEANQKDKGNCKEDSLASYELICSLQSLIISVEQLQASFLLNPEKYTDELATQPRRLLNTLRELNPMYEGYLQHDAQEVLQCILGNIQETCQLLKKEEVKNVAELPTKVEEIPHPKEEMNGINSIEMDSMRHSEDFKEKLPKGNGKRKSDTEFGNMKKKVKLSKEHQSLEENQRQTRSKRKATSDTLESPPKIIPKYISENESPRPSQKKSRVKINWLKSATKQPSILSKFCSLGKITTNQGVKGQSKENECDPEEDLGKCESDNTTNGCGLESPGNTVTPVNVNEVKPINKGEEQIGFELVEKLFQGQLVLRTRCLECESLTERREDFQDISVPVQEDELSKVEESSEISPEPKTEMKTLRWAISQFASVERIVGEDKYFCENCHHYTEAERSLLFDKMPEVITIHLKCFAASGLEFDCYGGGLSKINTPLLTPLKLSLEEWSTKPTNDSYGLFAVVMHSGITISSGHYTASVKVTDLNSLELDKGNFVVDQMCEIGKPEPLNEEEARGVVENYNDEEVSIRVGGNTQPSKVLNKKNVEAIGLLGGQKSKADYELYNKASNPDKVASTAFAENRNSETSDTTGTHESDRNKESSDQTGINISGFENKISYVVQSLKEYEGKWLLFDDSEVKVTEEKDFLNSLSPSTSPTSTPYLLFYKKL
Cytochrome P450 2C19 (Homo sapiens), sequence (P33261 whole entry, looked up): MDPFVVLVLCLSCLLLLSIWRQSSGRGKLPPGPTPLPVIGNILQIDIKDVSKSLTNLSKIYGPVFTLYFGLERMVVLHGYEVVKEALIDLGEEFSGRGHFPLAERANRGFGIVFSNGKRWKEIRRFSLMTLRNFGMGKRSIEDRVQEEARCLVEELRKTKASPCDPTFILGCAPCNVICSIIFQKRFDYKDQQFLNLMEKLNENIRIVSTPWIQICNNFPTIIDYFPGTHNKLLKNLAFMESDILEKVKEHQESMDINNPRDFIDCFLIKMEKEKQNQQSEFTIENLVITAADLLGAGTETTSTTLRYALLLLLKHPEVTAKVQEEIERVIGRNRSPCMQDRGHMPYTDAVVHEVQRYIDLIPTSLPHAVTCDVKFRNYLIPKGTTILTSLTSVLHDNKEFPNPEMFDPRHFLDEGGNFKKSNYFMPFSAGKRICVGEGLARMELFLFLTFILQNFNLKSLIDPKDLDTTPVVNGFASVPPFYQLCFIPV

Cc1noc(C)c1C(=O)N1CCC2(CC1)CCN(c1cccc(-c3ccccc3)c1)CC2
-15.8%: max response [12, 21]
-11.4%: max response [12, 20]
inactive: Potency [1] > 11.4 µM | activity change, negative = inhibition [2] -13.8% | Potency [3] | activity change, negative = inhibition [4] -2.13% | Potency [5] > 46 µM | outcome [6] | Potency [7] | Potency [8] | Potency [9] | Potency [10] | Potency [11] | activity change, negative = inhibition [12] -7.36% | Potency [13]

CS(=O)(=O)N1CCC2(CCN(Cc3ccncc3)CC2)CC1
inactive: Potency [1] > 11.4 µM | activity change, negative = inhibition [2] -1.98% | Potency [3] | activity change, negative = inhibition [4] -4.26% | Potency [5] > 46 µM | outcome [6] | Potency [7] | Potency [14] | activity change, negative = inhibition [12] 5.08% | Potency [13]
18.4%: max response [12, 21]
9.75%: max response [12, 20]

CN1CCN(c2cc(-c3ccccc3C(F)(F)F)ncn2)CC1
inactive: Potency [1] > 11.4 µM | activity change, negative = inhibition [2] 8.33% | activity change, negative = inhibition [4] -29.9% | Potency [15] > 46 µM | Potency [5] > 46 µM | outcome [6] | Potency [7] | outcome [16] | activity change, negative = inhibition [12] 9.46% | Potency [17] | Potency [13]
20.3%: max response [12, 20]
26.3%: max response [12, 21]
active: Potency [3] 12.6 µM

COCCn1c(=O)c(C)nc2cnc(N3CCNCC3)nc21
6.84%: max response [12, 21]
active: Potency [3] 10 µM
inactive: Potency [1] > 11.4 µM | activity change, negative = inhibition [2] -21.3% | activity change, negative = inhibition [4] -18.9% | Potency [15] > 9.22 µM | Potency [5] > 46 µM | outcome [6] | Potency [7] | activity change, negative = inhibition [12] 1.17% | Potency [13]
4.65%: max response [12, 20]

Cn1cc(-c2nc3cnc(Oc4cccc(Cl)c4)nc3n(CCC#N)c2=O)c2ccccc21
0.937%: max response [12, 21]
active: Potency [3] 2.51 µM | Potency [18] 1.58 µM
6.76%: max response [12, 20]
inactive: Potency [1] > 11.4 µM | activity change, negative = inhibition [2] 0.05% | activity change, negative = inhibition [4] 21.5% | Potency [15] > 9.22 µM | Potency [5] > 46 µM | Potency [7] | Potency [8] | Potency [14] | activity change, negative = inhibition [12] -7.95% | Potency [13]

COC(=O)N1CCC2(CC1)CN(C(=O)Nc1cccc(C#N)c1)C2
-0.334%: max response [12, 20]
8.67%: max response [12, 21]
inactive: Potency [1] > 11.4 µM | activity change, negative = inhibition [2] 2.52% | Potency [3] | activity change, negative = inhibition [4] 6.57% | activity, negative = inhibition [19] -1.88% | outcome [6] | Potency [7] | activity change, negative = inhibition [12] 4.73% | Potency [13]
